# In article PMC4336329 (PLoS ONE, 2015):
# About 14,000 (4.5%) of roughly 310,000 compounds showed an effect of 50% or more. The effect is printed as a negative number. The full list was thinned out, with strong results kept by preference.
# Molecular target: human ether-à-go-go-related gene (hERG) potassium channel (human, UniProt Q12809)
# Assay: primary screen, population patch clamp on CHO cells stably expressing hERG; higher = less effect of the substance
# 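Further: peak tail current of the secondary pulse compared with the same well before compound.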
# Chain of human ether-à-go-go-related gene (hERG) potassium channel (Q12809 whole entry, looked up): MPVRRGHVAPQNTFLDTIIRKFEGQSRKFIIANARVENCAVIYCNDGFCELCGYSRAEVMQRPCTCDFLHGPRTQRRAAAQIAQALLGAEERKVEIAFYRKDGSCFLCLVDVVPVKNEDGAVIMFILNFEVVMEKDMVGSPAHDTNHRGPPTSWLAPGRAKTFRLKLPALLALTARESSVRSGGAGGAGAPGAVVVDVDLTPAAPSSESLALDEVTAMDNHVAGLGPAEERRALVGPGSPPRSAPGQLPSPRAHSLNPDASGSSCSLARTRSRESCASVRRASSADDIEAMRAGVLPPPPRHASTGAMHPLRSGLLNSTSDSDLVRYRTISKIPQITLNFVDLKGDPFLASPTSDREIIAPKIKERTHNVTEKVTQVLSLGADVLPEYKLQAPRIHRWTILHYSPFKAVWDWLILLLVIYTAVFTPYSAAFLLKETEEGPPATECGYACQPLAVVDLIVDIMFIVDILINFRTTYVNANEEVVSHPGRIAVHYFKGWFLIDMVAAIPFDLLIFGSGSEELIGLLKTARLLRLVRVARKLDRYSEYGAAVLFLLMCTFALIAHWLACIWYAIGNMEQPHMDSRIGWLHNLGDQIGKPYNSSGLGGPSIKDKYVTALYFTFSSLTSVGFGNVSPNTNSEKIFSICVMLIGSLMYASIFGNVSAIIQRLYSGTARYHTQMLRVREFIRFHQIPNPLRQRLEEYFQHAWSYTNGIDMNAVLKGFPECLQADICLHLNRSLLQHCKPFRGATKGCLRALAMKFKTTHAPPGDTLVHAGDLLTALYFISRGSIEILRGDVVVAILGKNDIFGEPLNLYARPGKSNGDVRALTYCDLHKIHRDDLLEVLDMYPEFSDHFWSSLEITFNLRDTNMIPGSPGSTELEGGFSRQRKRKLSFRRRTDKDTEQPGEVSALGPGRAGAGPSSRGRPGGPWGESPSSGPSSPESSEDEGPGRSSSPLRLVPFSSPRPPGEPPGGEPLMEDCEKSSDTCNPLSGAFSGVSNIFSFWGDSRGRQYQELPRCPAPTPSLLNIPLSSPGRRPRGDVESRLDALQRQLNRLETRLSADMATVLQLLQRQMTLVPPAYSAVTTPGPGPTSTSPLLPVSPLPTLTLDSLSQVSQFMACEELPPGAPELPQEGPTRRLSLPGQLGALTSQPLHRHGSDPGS
row,Compound,"hERG current change (%, negative = inhibition) at 10uM [%]"
1,CSCC(=O)N1CCC(n2nccc2NC(=O)CCCc2ccccc2)CC1,-17.6
2,COc1ccc(NC(=S)N(Cc2ccc(C)cc2)Cc2ccccn2)cc1,-50.5
3,CC1CN(C(=O)CN2C(=O)c3ccccc3C2=O)CC(C)O1 (stereo not shown),6.42
4,O=C1CCCc2c1cc(C(=O)NCc1ccco1)c(=O)n2-c1ccccc1,-10.3
5,CCN(CC)CCCN=Cc1c(O)n(-c2c(C)cccc2C)c(=O)c2ccccc12,-34.2
6,Cc1cc(Br)ccc1NC(=O)CNC(=O)Cc1ccc(S(=O)(=O)N2CCOCC2)s1,-33.8
7,CCN1CCN(S(=O)(=O)c2ccc(Cl)c(C(=O)N(C)Cc3cccc(Cl)c3Cl)c2)CC1,-61.3
8,CCOC(=O)N1CCN(Cc2nc(N)nc(Nc3ccc(OCC)cc3)n2)CC1,-67.6
9,Cc1cccc(NC(=S)NC2CCCC2)c1,0.919
10,CCC(C)C(NC(=O)OCc1ccccc1)C(=O)OCN1C(=O)c2ccccc2C1=O (stereo not shown),-2.01
11,O=C(N/N=C/c1cccnc1)c1ccc([N+](=O)[O-])cc1,-7.74
12,COc1cc(NC(=O)CCCNC(=O)Cn2cnc3sc4c(c3c2=O)CCCC4)cc(OC)c1OC,29.6
13,CCOc1ccc(CCNC(=O)c2ccc(Cl)c(S(=O)(=O)N3CCOCC3)c2)cc1OCC,-20.4
14,CN(C)S(=O)(=O)c1ccc(Cl)c(NC(=O)CN2C(=O)NC3(CCc4ccccc43)C2=O)c1 (stereo not shown),-18
15,O=C(N/N=C/c1c(F)c(F)c(F)c(F)c1F)c1cc(-c2ccccc2)nc2ccccc12,6.92
16,COc1cc(-c2[nH]ncc2CN2CCN(c3cccc(C)n3)CC2)cc(OC)c1OC,-47.3
17,CN(Cc1ccccc1)CC(O)COc1ccc(CNCCc2ccncc2)cc1 (stereo not shown),-17.5
18,O=C(Nc1ccccc1)Nc1nc(-c2ccc(F)c(F)c2)cs1,16.3
19,COc1ccc(OC)c(NC(=S)NCCC(c2ccccc2)c2ccccc2)c1,1.73
20,CC(C)COc1ccc(C(=O)N2C(=O)c3ccc(N)cc3C2=O)cc1,4.32
21,COCC1CCCN(Cc2cn(-c3ccccc3)nc2-c2ccc3c(c2)OCO3)C1 (stereo not shown),-65.7
22,COc1ccc(OC)c(/C=C/C(=O)OCC(=O)Nc2nnc(-c3ccccc3)o2)c1,-3.14
23,O=C(CSc1ncn[nH]1)NC12CC3CC(CC(C3)C1)C2,-5.91

row,Compound,"hERG current change (%, negative = inhibition) at 10uM [%]"
1,O=C(NCCCN1CCC(Cc2ccccc2)CC1)c1ccc2nc(N3CCOCC3)sc2c1,-66.2
2,O=C(Nc1ccc(N2CCOCC2)cc1)c1cccc(S(=O)(=O)N2CCCC2)c1,1.96
3,CC1CCCCC1NC(=O)c1ccc2c(c1)OCCO2 (stereo not shown),3.51
4,Cc1ccc(NC(=O)CCn2cnc3ccccc3c2=O)c(C)c1,6.65
5,CCC(C)NC(=O)c1ccc(CSc2nc3ccncc3n2Cc2ccc(F)cc2)cc1 (stereo not shown),-59
6,NC(=O)C1(N2CCCCC2)CCN(CC(=O)Nc2cc(Cl)ccc2Cl)CC1,-72
7,Cc1ccc(CSCCNC(=O)c2ccc(C)cc2)cc1,19.1
8,CN1CCc2c(sc(N)c2C(=O)O)C1,20.8
9,O=C(NS(=O)(=O)Nc1ccccn1)c1c[nH]c2ccccc12,15.4
10,Cc1nn(C)c(C)c1NC(=O)c1cnn2c(C(F)F)cc(-c3ccccc3)nc12,40.4
11,O=C(NCCC(=O)N1CCN(c2ncccn2)CC1)c1ccccc1,11.6
12,CCOCCCNC(=O)C(c1ccc(OC)cc1)N(Cc1ccc2c(c1)OCO2)C(=O)c1cnccn1 (stereo not shown),8.96
13,CCc1nc(Nc2ccc(N3CCN(C(C)=O)CC3)cc2)c2oc3ccccc3c2n1.Cl,-43.7
14,CCCCn1c(N)c(NCc2ccccc2OC)c(=O)[nH]c1=O,12.2
15,COc1cc(NS(=O)(=O)c2ccc(NC(C)=O)cc2)ncn1,0.81
16,COC(=O)Cn1c(SCc2ccccc2)nc2ccccc21,-13.8
17,CCC(OC(=O)c1ccco1)C(=O)NCc1ccc(OC)cc1 (stereo not shown),-8.67
18,NNC(=O)C1CC1c1ccc(Cl)cc1 (stereo not shown),9.11
19,Br.CCn1c(=N)n(Cc2ccccc2F)c2ccccc21,-37.5
20,Cc1cccc(N(Cc2ccccc2)C(=O)c2ccc(C)c(S(=O)(=O)N3CCOCC3)c2)c1,-17.6
21,CN(c1ccccc1)S(=O)(=O)c1cccc(NC(=O)Cc2ccc(Cl)cc2)c1,9.43
22,CCS(=O)(=O)N1CCN(c2ccnc3cc(Cl)ccc23)CC1,-73.2
23,Cc1ccsc1/C=N/NC(=O)c1ccc2nc[nH]c2c1,-2.67
